Data published in PubChem BioAssay AID1159580 (chemical genetic matrix, 2015).
Out of some 5,500 compounds screened, about 2,000 (36%) were called active. Another 18% or so got no clear call; they are omitted. Cut-off read from the data, not from the text of the source: active = normalized growth mostly below about 0.91 (no sharp cut-off); inconclusive = no clear call, values can overlap the other calls; inactive = mostly above about 0.92. Some of the results follow.

Assay: chemical genetic growth profiling, strain panel (AID 1159580);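 note: tested at 20 µM; growth read once vehicle control cultures reached saturation at 30 °C; 1 = growth at the plate median or of vehicle wells; lower values mean less growth of the strain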
Settings: growth OD
[1] = S. cerevisiae deletion strains, locus YAL013W, strain DEP1, stronger effect = lower value
[2] = S. cerevisiae deletion strains, locus YBR229C, strain ROT2, stronger effect = lower value
[3] = S. cerevisiae deletion strains, locus YDL101C, strain DUN1, stronger effect = lower value
[4] = S. cerevisiae deletion strains, locus YDL134C, strain PPH21, stronger effect = lower value
[5] = S. cerevisiae deletion strains, locus YDR150W, strain NUM1, stronger effect = lower value
[6] = S. cerevisiae deletion strains, locus YEL061C, strain CIN8, stronger effect = lower value
[7] = S. cerevisiae deletion strains, locus YGR078C, strain PAC10, stronger effect = lower value
[8] = S. cerevisiae deletion strains, locus YHR030C, strain SLT2, stronger effect = lower value
[9] = S. cerevisiae deletion strains, locus YHR087W, strain rtc3, stronger effect = lower value
[10] = S. cerevisiae deletion strains, locus YJL187C, strain SWE1, stronger effect = lower value
[11] = S. cerevisiae deletion strains, locus YJR043C, strain POL32, stronger effect = lower value
[12] = S. cerevisiae deletion strains, locus YJR075W, strain HOC1, stronger effect = lower value
[13] = S. cerevisiae deletion strains, locus YLR039C, strain RIC1, stronger effect = lower value
[14] = S. cerevisiae deletion strains, locus YLR058C, strain SHM2 (second series), stronger effect = lower value
[15] = S. cerevisiae deletion strains, locus YLR085C, strain ARP6, stronger effect = lower value
[16] = S. cerevisiae deletion strains, locus YLR262C, strain YPT6, stronger effect = lower value
[17] = S. cerevisiae deletion strains, locus YML094W, strain GIM5, stronger effect = lower value
[18] = S. cerevisiae deletion strains, locus YMR219W, strain ESC1, stronger effect = lower value
[19] = S. cerevisiae deletion strains, locus YMR263W, strain SAP30, stronger effect = lower value
[20] = S. cerevisiae deletion strains, locus YNL153C, strain GIM3, stronger effect = lower value
[21] = S. cerevisiae deletion strains, locus YNL298W, strain CLA4 (second series), stronger effect = lower value
[22] = S. cerevisiae deletion strains, locus YNL322C, strain KRE1, stronger effect = lower value
[23] = S. cerevisiae deletion strains, locus YNR030W, strain Alg12, stronger effect = lower value
[24] = S. cerevisiae deletion strains, locus YPL055C, strain LGE1, stronger effect = lower value
[25] = S. cerevisiae deletion strains, locus YPL241C, strain CIN2, stronger effect = lower value
[26] = S. cerevisiae deletion strains, locus YPR135W, strain CTF4, stronger effect = lower value
[27] = S. cerevisiae deletion strains, locus YGR229C, strain SMI1, stronger effect = lower value

Measured: normalized growth

O=C1C2C3C=CC(C3)C2C(=O)N1c1ccc(F)c(F)c1 (stereo not drawn)
inactive: [1] 1.01 | [2] 1.03 | S. cerevisiae deletion strains, locus YCL061C, strain MRC1, stronger effect = lower value 0.986 | [3] 0.993 | [4] 0.999 | [5] 0.997 | [6] 1.03 | [7] 0.994 | [8] 1.01 | [9] 0.995 | [10] 1.01 | [11] 0.957 | [12] 1.01 | S. cerevisiae deletion strains, locus YKL190W, strain CNB1, stronger effect = lower value 0.99 | [13] 0.995 | [14] 0.981 | [15] 1.06 | [16] 0.992 | [17] 1.01 | [18] 1 | [19] 1 | [20] 0.983 | [21] 0.982 | [22] 1.02 | [23] 1.02 | [24] 1.06 | [25] 0.994 | [26] 0.975

O=C1CSCC(=O)N1c1ccc(F)c(Cl)c1
inactive: [1] 0.993 | [2] 0.994 | [3] 1 | [4] 0.99 | [5] 0.935 | [6] 0.984 | [7] 0.994 | [27] 0.985 | [8] 0.996 | [9] 0.981 | [10] 1 | [11] 0.925 | [12] 0.989 | [13] 1.02 | [14] 1 | [15] 0.978 | [16] 0.995 | [17] 0.992 | [18] 1 | [19] 0.994 | [20] 0.997 | [21] 0.998 | [22] 0.979 | [24] 0.97 | [26] 1
active: [23] 0.281 | [25] 0.378

CC(=O)c1ccc(N2C(=O)CSCC2=O)cc1
inactive: [1] 0.999 | [2] 0.999 | [3] 1.01 | [4] 0.977 | [5] 0.984 | [6] 1.02 | [7] 1 | [27] 0.972 | [8] 1.02 | [9] 1 | [11] 0.991 | [12] 1.02 | [13] 0.962 | [14] 0.999 | [15] 1.04 | [16] 0.912 | [17] 1.03 | [18] 0.994 | [19] 0.999 | S. cerevisiae deletion strains, locus YMR307W, strain GAS1, stronger effect = lower value 1.11 | [20] 1.01 | [21] 0.992 | [22] 0.988 | [23] 0.996 | [24] 1.02 | [25] 0.983 | [26] 0.99 | S. cerevisiae strains, strain wild type, stronger effect = lower value 0.97
